SMILES strings stand for the structures. Results filed as inconclusive are left out. A call without a number means that no potency is given here. Calls of active or inactive are those of the source. The call rests on the fitted dose curve; in most records, active means well fitted inhibition curve with a large enough effect; inconclusive means small, poorly fitted or top-dose-only effect; inactive means flat fitted curve, though single readings scatter.

This passage reports Potency results from PubChem BioAssay (NCATS).
Potency means the concentration at half of the fitted maximal effect.

One assay has as its system PC49. As to the kind of experiment: qHTS profiling for inhibitors of Plasmodium falciparum proliferation (AID 504749). Further: nearly all actives have a fitted effect of over 60% in size. To be noted: P. falciparum in erythrocytes, SYBR Green DNA, 72 h; series mostly up to 28.7 µM. The essentials: (§1)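 Three-day growth assay of blood-stage parasites in erythrocytes (0.3% parasitemia, 2.5% hematocrit) at 37 C, 5% CO2, quantified by SYBR Green DNA staining after overnight detergent lysis.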
Regarding `COC(=O)[C@H]1[C@H]2C[C@@H]3c4[nH]c5cc(OC)ccc5c4CCN3C[C@H]2C[C@@H](OC(=O)c2cc(OC)c(OC)c(OC)c2)[C@@H]1OC`, the Potency is 7.94 µM (active).

On to `OCCN1CCN(CCCN2c3ccccc3C=Cc3ccccc32)CC1`, for which the Potency was 1.41 µM (active).

Take `C[C@]12CCC(=O)C=C1CC[C@@H]1[C@@H]2CC[C@@]2(C)[C@H]1CC[C@]2(O)C(=O)CO`: the Potency result is “inactive”.

Take `CCCC(C(=O)OCCN(CC)CC)(c1ccccc1)c1ccccc1`: the Potency is 7.08 µM (active).

For the molecule `CCn1ccnc1CC1COc2ccccc2O1` (stereo not drawn), the Potency entry was “inactive”.

Regarding `CN1CCN(C2=Nc3ccccc3Oc3ccc(Cl)cc32)CC1`, the Potency result was “inactive”.

Consider `C=CCc1ccccc1OCC(O)CNC(C)C` (stereo not drawn), for which the Potency entry is “inactive”.

Regarding `NC(N)=N/N=C/c1c(Cl)cccc1Cl`, the Potency entry is “inactive”.

With `c1cnc(N2CCN(Cc3ccc4c(c3)OCO4)CC2)nc1`, the Potency result is “inactive”.

As to `CCCN1C[C@H](CSC)C[C@@H]2c3cccc4[nH]cc(c34)C[C@H]21`, the Potency result is “inactive”.

As to `Brc1c(NC2=NCCN2)ccc2nccnc12`, the Potency result is “inactive”.

In the case of `CCC(=O)c1ccc2c(c1)N(CCCN(C)C)c1ccccc1S2`, the Potency entry was “inactive”.

As for `CCN(CC)CCCN(c1ccccc1)C1Cc2ccccc2C1`, the Potency is 3.98 µM (active).

As to `CC(=O)[C@]1(O)Cc2c(O)c3c(c(O)c2[C@@H](O[C@H]2C[C@H](N)[C@H](O)[C@H](C)O2)C1)C(=O)c1ccccc1C3=O`, the Potency was 7.08 µM (active).

For `CC(=O)[C@@]1(O)CC[C@H]2[C@@H]3CCC4=CC(=O)CC[C@]4(C)[C@H]3CC[C@@]21C`, the Potency result was “inactive”.

With `O=c1[nH]c(=O)n([C@H]2C[C@H](O)[C@@H](CO)O2)cc1Br`, the Potency entry is “inactive”.

Consider `COc1ccc(CCN(C)CCCC(C#N)(c2cc(OC)c(OC)c(OC)c2)C(C)C)cc1OC` (stereo not drawn), for which the Potency entry is “inactive”.

With `C[n+]1cc2c3c(ccc2c2ccc4cc5c(cc4c21)OCO5)OCO3`, the Potency result is “inactive”.

In the case of `Nc1nc(N)c2nc(-c3ccccc3)c(N)nc2n1`, the Potency entry is “inactive”.

Turning to `COc1ccc(CN(CCN(C)C)c2ccccn2)cc1`, the Potency was 0.178 µM (active).

As to `CC(N=C(NC#N)Nc1ccncc1)C(C)(C)C` (stereo not drawn), the Potency result was “inactive”.

As to `CCCCNc1c(C(=O)OCC)c(C)nc2c1cnn2CC`, the Potency entry was “inactive”.

Turning to `CNCCC(Oc1ccccc1OC)c1ccccc1` (stereo not drawn), the Potency is 3.16 µM (active).

Turning to `O=C(CCCN1CCC(O)(c2cccc(C(F)(F)F)c2)CC1)c1ccc(F)cc1`, the Potency is 7.94 µM (active).

The test system of a further assay is SC27B. The description is as above. To be noted: P. falciparum in erythrocytes, SYBR Green DNA, 72 h; series mostly up to 28.7 µM. Summed up: as §1
As to `COC(=O)[C@H]1[C@H]2C[C@@H]3c4[nH]c5cc(OC)ccc5c4CCN3C[C@H]2C[C@@H](OC(=O)c2cc(OC)c(OC)c(OC)c2)[C@@H]1OC`, the Potency is 7.08 µM (active).

As to `OCCN1CCN(CCCN2c3ccccc3C=Cc3ccccc32)CC1`, the Potency is 7.94 µM (active).

Take `C[C@]12CCC(=O)C=C1CC[C@@H]1[C@@H]2CC[C@@]2(C)[C@H]1CC[C@]2(O)C(=O)CO`: the Potency entry was “inactive”.

Consider `CCn1ccnc1CC1COc2ccccc2O1` (stereo not drawn), for which the Potency entry is “inactive”.

On to `CN1CCN(C2=Nc3ccccc3Oc3ccc(Cl)cc32)CC1`, for which the Potency entry was “inactive”.

Take `CN(C)CCOC(=O)COc1ccc(Cl)cc1`: the Potency result was “inactive”.

In the case of `NC(N)=N/N=C/c1c(Cl)cccc1Cl`, the Potency entry was “inactive”.

Regarding `CCCCNc1ccc(C(=O)OCCN(C)C)cc1`, the Potency result is “inactive”.

Consider `c1cnc(N2CCN(Cc3ccc4c(c3)OCO4)CC2)nc1`, for which the Potency entry was “inactive”.

`OC(CCN1CCCCC1)(c1ccccc1)C1CCCCC1` (stereo not drawn): the Potency entry was “inactive”.

For the molecule `CCCN1C[C@H](CSC)C[C@@H]2c3cccc4[nH]cc(c34)C[C@H]21`, the Potency is 11.2 µM (active).

Turning to `Brc1c(NC2=NCCN2)ccc2nccnc12`, the Potency entry was “inactive”.

As for `CCC(=O)c1ccc2c(c1)N(CCCN(C)C)c1ccccc1S2`, the Potency result was “inactive”.

In the case of `CCN(CC)CCCN(c1ccccc1)C1Cc2ccccc2C1`, the Potency is 7.94 µM (active).

`CC(=O)[C@]1(O)Cc2c(O)c3c(c(O)c2[C@@H](O[C@H]2C[C@H](N)[C@H](O)[C@H](C)O2)C1)C(=O)c1ccccc1C3=O`: the Potency was 5.01 µM (active).

As for `CC(=O)[C@@]1(O)CC[C@H]2[C@@H]3CCC4=CC(=O)CC[C@]4(C)[C@H]3CC[C@@]21C`, the Potency result was “inactive”.

With `O=c1[nH]c(=O)n([C@H]2C[C@H](O)[C@@H](CO)O2)cc1Br`, the Potency result is “inactive”.

For the molecule `C[n+]1cc2c3c(ccc2c2ccc4cc5c(cc4c21)OCO5)OCO3`, the Potency entry is “inactive”.

On to `Nc1nc(N)c2nc(-c3ccccc3)c(N)nc2n1`, for which the Potency result was “inactive”.

Turning to `CC(N=C(NC#N)Nc1ccncc1)C(C)(C)C` (stereo not drawn), the Potency result is “inactive”.

`CCOC(=O)C1=C(C)NC(C)=C(C(=O)OC)C1c1cccc([N+](=O)[O-])c1` (stereo not drawn): the Potency was 12.6 µM (active).

Consider `CCCCNc1c(C(=O)OCC)c(C)nc2c1cnn2CC`, for which the Potency result was “inactive”.

For the molecule `CCCCCCCC/C=C\CCCCCCCC(=O)NCc1ccc(O)c(OC)c1`, the Potency is 10 µM (active).

In the case of `O=C(CCCN1CCC(O)(c2cccc(C(F)(F)F)c2)CC1)c1ccc(F)cc1`, the Potency is 11.2 µM (active).

The next assay deals with TAB109. Described as above. The conditions noted are these: P. falciparum in erythrocytes, SYBR Green DNA, 72 h; series mostly up to 28.7 µM. The essentials:
as §1
`COC(=O)[C@H]1[C@H]2C[C@@H]3c4[nH]c5cc(OC)ccc5c4CCN3C[C@H]2C[C@@H](OC(=O)c2cc(OC)c(OC)c(OC)c2)[C@@H]1OC`: the Potency is 8.91 µM (active).

As to `OCCN1CCN(CCCN2c3ccccc3C=Cc3ccccc32)CC1`, the Potency is 7.94 µM (active).

On to `C[C@]12CCC(=O)C=C1CC[C@@H]1[C@@H]2CC[C@@]2(C)[C@H]1CC[C@]2(O)C(=O)CO`, for which the Potency entry is “inactive”.

`CCCC(C(=O)OCCN(CC)CC)(c1ccccc1)c1ccccc1`: the Potency was 11.2 µM (active).

As to `CCn1ccnc1CC1COc2ccccc2O1` (stereo not drawn), the Potency result is “inactive”.

For `CN1CCN(C2=Nc3ccccc3Oc3ccc(Cl)cc32)CC1`, the Potency result is “inactive”.

Take `CN(C)CCOC(=O)COc1ccc(Cl)cc1`: the Potency entry is “inactive”.

As for `CCCCNc1ccc(C(=O)OCCN(C)C)cc1`, the Potency entry was “inactive”.

As to `c1cnc(N2CCN(Cc3ccc4c(c3)OCO4)CC2)nc1`, the Potency result is “inactive”.

For the molecule `CCCN1C[C@H](CSC)C[C@@H]2c3cccc4[nH]cc(c34)C[C@H]21`, the Potency was 12.6 µM (active).

Turning to `COc1cc(C(=O)OCCCN2CCCN(CCCOC(=O)c3cc(OC)c(OC)c(OC)c3)CC2)cc(OC)c1OC`, the Potency is 11.2 µM (active).

Consider `CCN(CC)CCCN(c1ccccc1)C1Cc2ccccc2C1`, for which the Potency is 3.55 µM (active).

For the molecule `CC(=O)[C@]1(O)Cc2c(O)c3c(c(O)c2[C@@H](O[C@H]2C[C@H](N)[C@H](O)[C@H](C)O2)C1)C(=O)c1ccccc1C3=O`, the Potency was 3.98 µM (active).

Consider `CC(=O)[C@@]1(O)CC[C@H]2[C@@H]3CCC4=CC(=O)CC[C@]4(C)[C@H]3CC[C@@]21C`, for which the Potency entry is “inactive”.

On to `O=c1[nH]c(=O)n([C@H]2C[C@H](O)[C@@H](CO)O2)cc1Br`, for which the Potency entry is “inactive”.

As to `C[n+]1cc2c3c(ccc2c2ccc4cc5c(cc4c21)OCO5)OCO3`, the Potency result is “inactive”.

As for `Nc1nc(N)c2nc(-c3ccccc3)c(N)nc2n1`, the Potency result was “inactive”.

Consider `CC(N=C(NC#N)Nc1ccncc1)C(C)(C)C` (stereo not drawn), for which the Potency entry was “inactive”.

Take `CCCCNc1c(C(=O)OCC)c(C)nc2c1cnn2CC`: the Potency entry is “inactive”.

As for `O=C(CCCN1CCC(O)(c2cccc(C(F)(F)F)c2)CC1)c1ccc(F)cc1`, the Potency is 8.91 µM (active).
